± gives the standard deviation.
Test system: EfPiwi piRISC loaded with L1MC piRNA (26 nt)
Assay: pre-steady-state target cleavage rate (min^-1); auxiliary factor: 500 nM Ephydatia muelleri Gtsf1; guide: L1MC piRNA 5'p-UAACUAAAUACUAUGCAAGCUGUAGG; MIWI and MILI are mouse PIWI proteins and EfPiwi is from a freshwater sponge; tags in brackets are library labels; higher = faster piRNA-guided slicing of the target
In short: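 In HEPES–potassium acetate buffer at 33 °C, […] transcribed, DNA-blocked target RNA library was mixed with 1 nM active affinity-purified piRISC carrying one synthetic guide, with or without 500 nM GTSF1 partner protein, for 0–8 or 0–960 min. Uncleaved targets were sequenced and normalised to depth and to weakly complementary targets; three trials were pooled and k3 was capped at 0.0001 min^-1. The pre-steady-state cleavage rate followed from a burst-and-steady-state fit.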

Sequence | pre-steady-state target cleavage rate
UCCUCCUACAGCUUCCAUAGUAUUUAGAAA | 0.00369 ± 0.0018
UCCUGGAUGUCGAACGUAAGGAUUUAGUUA | < 0.0001
UCCUGGAUGUCGUUGCAUAGAUAAAUCAAA [g11:g18:cont:t1A] | < 0.0001
UCCUGGUACAGCUUGCAUAGUAUAUUCAAA | 0.00341 ± 0.0028
UCCUCCUACAGCUUCCAUAGUAUUUACAAA | 0.00265 ± 0.0026
UCCUGGAACAGCUUGGAUAGUAUUUACAAA | 0.00254 ± 0.0019
UCCUGGAUGUGCUUGCAUAGUACUUUAGUUA | 0.0126 ± 0.0061
UCCUGGAUGUCGAACGUAUGUUAUUUAGUUA | < 0.0001
UCCUGGAACAGCUGGCAUAGUAUUUAGUUA | 0.00699 ± 0.0026
UCCUGGAUGUCGAACGUAAGUAUUUAGUGA | < 0.0001
UCCUGGAUGUCGAACGUAAGUAUUUGGUUA | < 0.0001
UCCUGCUACAGCUUCCAUAGUAUUUUCAAA | 0.0032 ± 0.0021
UCCUCCUACAGCUUGCAUAGUAAUUACAAA | 0.00353 ± 0.0025
UCCUGGAUGUCGAACCAUUGAAUUUAGUUA | < 0.0001
UCCUCCAUCAGCUUGCAUAGUAUUUAGUAA | 0.00678 ± 0.003
UCCUGGAACAGCUAGCAUAGUAAUUAGUUA | 0.0062 ± 0.0028
UCCUCCUACAGCUUGGAUAGUAUUUUCAAA | 0.00297 ± 0.0022
UCCUGCUACAGCUAGCAUAGAAUUUAGUUA | 0.00327 ± 0.0022
UCCUGGUACAGCUUGCAUAGUAAUUUAGUUA | 0.00647 ± 0.0026

Sequence | pre-steady-state target cleavage rate
UCCUGGAUGAGCUUGCAUUGUAUUAAGUUA | 0.0041 ± 0.0035
UCCUGCUACAGCAUGCAAAGUAUUUAGUUA | 0.00845 ± 0.0025
UCCUCCUACAGGUUGCAUAGUAUUUACAAA | 0.00321 ± 0.0024
UCCUGGAUGUACUUGCAUAGUAUUUAGUUA | 0.00383 ± 0.0029
UCCUGGAUGUCGAACCAUAGUAUUUAGUUC [g2:g15:cont:t1C] | < 0.0001
UCCUGGAUGUCGAACGAUAGUAUUAUAGUUA | < 0.0001
UCCUGGAUGUCGAACCAAAGUAUUUAGUUA | < 0.0001
UCCUGCUACAGCUUGCAUUGUAUUUAGUAA | 0.00316 ± 0.0014
UCCUGGAUGUGCUAGCAUAGUAUUUAGUUA | 0.00573 ± 0.0027
UCCUGGUCACAGCUUGCAUAGUAUUUAGUUA | 0.00857 ± 0.0072
UCCUGGAUGUCGAACGUAUCUAUUAUAGUUA | < 0.0001
UCCUGGAUGUCGAACCAUAGUAAUUAGUUA | < 0.0001
UCCUGGAUCAGCUUGCAUAGUAUUAUGUUA | 0.005 ± 0.0024
UCCUGCUACAGCUUGCAUAGUAUUUAGUA | 0.00529 ± 0.0019
UCCUGGAUGUGCUUGCAUAGUAUUUUGUUA | 0.00341 ± 0.0026
UCCUGCUACAGCUUGCAUAGUAUAAUGUAA | 0.00248 ± 0.002
UCCUGGAUGUCGAACGUUACUAUUUAGUUA | < 0.0001
UCCUGGAUGUCGUGCAUAGUAUUUAGUUA | 0.00802 ± 0.003
UCCUGGAUGAGCUUGCAUACUAUUUAGAUA | 0.00231 ± 0.0021

Sequence | pre-steady-state target cleavage rate
UCCUGGAUGUCGUUGGUAAGUAUUUAGUUA | < 0.0001
UCCUGGAUGAGCUUGCAUAGUAUUUGGUUA | 0.00713 ± 0.002
UCCUGCUUCAGCUUGCAUAGUAUUUUGUUA | 0.00635 ± 0.0022
UCCUGGAUGUCGAAGCAUAGUAUUUAGUUA [g2:g16:cont:t1A] | 0.00352 ± 0.002
UCCUGGAUCAGCUUGCAUAGUAAUUAGUAA | 0.00487 ± 0.0027
UCCUGGUACAGCUUGAAUAGUAUUUAGUUA | 0.0053 ± 0.0028
UCCUGGAUGUCCUGCAUAGUAUUUAGUUA | 0.00358 ± 0.0026
UCCUGCUACAGCUAGCAUAGUAUAUAGUUA | 0.00485 ± 0.0017
UCCUGGUACAGCUUGCAUAGUAUUAAGAUA | 0.0058 ± 0.0028
UCCUGCUAGUGCUUGCAUAGUAUUUAGAAA | 0.00258 ± 0.0014
UCCUCCUACAGCUUGCUUAGUAUUUAGUUA | 0.0424 ± 0.012
UCCUGGAUGUGCUUGCAUAGUAUUUAGUCUA | 0.00336 ± 0.0024
UCCUGCUACAGCUUGCAUAGUAUUAAGAAA | 0.00481 ± 0.0021
UCCUCGAUCAGCUUGCAUAGUAUUUAGUUA | 0.121 ± 0.023
UCCUGGAACAGCAUGCAUAGUAUUUAGUAA | 0.00384 ± 0.0023
UCCUGGAUGUCGAACCAUUCAAUUUAGUUA | < 0.0001
UCCUGGAUGUGCUUGCAUAGUAUUUACUAA | 0.146 ± 0.073
UCCUGCUACAGCUUGCAUGGUAUUUAGUUA | 0.0201 ± 0.0061
